Compound activity as filed in PubChem.
This is a sample that favours compounds with a hit; in the whole collection about 5.7% have one here.
ClpP mod – qHTS Assay for Activators of ClpP. AID 651965, 2013. purified B. subtilis ClpP, FRET peptide cleavage, 20 min. Potency, µM (top dose mostly 57.5 µM), without a hit: top-dose activity change, negative = active. 1.9% of 340,000 active. ATP-dependent Clp protease proteolytic subunit (Bacillus subtilis (strain 168)), P80244; active means well fitted falling curve with a large enough effect; inconclusive means small, poorly fitted or top-dose-only effect; inactive means no such curve, though single readings can be large or run the other way; further: potency means the concentration at half of the fitted maximal effect; the source files actives as falling curves though it sought activators and does not explain the sign; nearly all actives have a fitted effect of over 65% in size
Target sequence (P80244 whole entry, looked up): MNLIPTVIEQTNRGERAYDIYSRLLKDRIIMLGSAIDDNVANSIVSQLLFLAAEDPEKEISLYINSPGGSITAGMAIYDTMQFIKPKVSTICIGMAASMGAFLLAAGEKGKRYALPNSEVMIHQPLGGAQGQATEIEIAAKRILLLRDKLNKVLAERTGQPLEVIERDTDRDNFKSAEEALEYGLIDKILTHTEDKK
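Purified B. subtilis ClpP, 10 microg/mL final in Tris/HCl pH8 with KCl, BSA, glycerol and Tween-20, cleaved an Abz/nitrotyrosine-quenched decapeptide. Fluorescence (ex 320, em 430) was read at 0 and 20 min at room temperature. Delta was normalized to 5.8 microM ADEP and DMSO/no-enzyme controls.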
GLP-1R inv ag – acts as inverse agonist at human GLP-1 receptor; P43220; HEK293 GLP-1R CRE-luciferase, luminescence, 24 h; GLP-1R form is constitutively active; Potency, µM (series often up to 38.3 µM), without a hit: top-dose activity change, negative = inhibition, usual class: inhibitors; 1.6% of 410,000 active; AID 624417; further: potency means the concentration at half of the fitted maximal effect; on the % scale 0 is the no-effect control and ±100 the full control effect; nearly all actives have a fitted effect of over 55% in size
Target sequence (P43220 whole entry, looked up): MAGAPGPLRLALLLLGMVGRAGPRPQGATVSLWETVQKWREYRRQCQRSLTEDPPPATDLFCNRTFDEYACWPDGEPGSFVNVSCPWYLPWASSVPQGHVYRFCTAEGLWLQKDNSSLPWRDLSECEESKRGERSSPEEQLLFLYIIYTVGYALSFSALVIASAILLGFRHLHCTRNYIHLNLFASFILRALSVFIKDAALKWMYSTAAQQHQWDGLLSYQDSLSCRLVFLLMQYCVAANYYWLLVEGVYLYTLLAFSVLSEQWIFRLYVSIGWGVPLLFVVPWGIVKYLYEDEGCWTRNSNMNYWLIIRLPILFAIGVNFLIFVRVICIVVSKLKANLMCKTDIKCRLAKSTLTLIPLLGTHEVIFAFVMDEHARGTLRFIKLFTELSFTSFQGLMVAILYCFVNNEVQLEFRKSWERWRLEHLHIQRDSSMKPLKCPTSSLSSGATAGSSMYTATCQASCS
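HEK293 cells stably co-expressing constitutively active GLP-1R and a cAMP-responsive luciferase reporter were seeded in DMEM with 10% Nu serum, given compounds after 12 h, and incubated 24 h at 37 deg C. Luminescence was then read.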
HEK293 tox – cytotoxicity counter-screen for GLP-1 receptor inverse agonists; HEK293 cAMP-luciferase reporter cells, luminescence, 24 h; Potency, µM (top dose mostly 38.3 µM), inactives show top-dose activity change, negative = inhibition, usual class: inhibitors; 0.13% of 410,000 active; AID 624418;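 further: loss of luciferase light is scored as toxicity; potency means the concentration at half of the fitted maximal effect; on the % scale 0 is the no-effect control and ±100 the full control effect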
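Quantitative HTS format, 1536 wells, 200 cells/uL seeded. Compounds: 23 nL, 24 h, 37 °C. Detection: luciferase reagent, luminescence at 12 min RT; decreased signal taken as cytotoxic.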
D3 antag – D3 dopamine receptor (human) antagonism; P35462; D3R cells, DiscoveRx beta-arrestin luminescence, antagonist mode; active compounds read low; max response, negative = inhibition, %; 2.5% of 360,000 active; AID 652054; in the data active means max response below about -50%; inconclusive means no clear call, values can overlap the other calls; further: on the % scale 0 is the no-effect control and ±100 the full control effect
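Cells expressing the human receptor were seeded at 1500 cells/well, incubated overnight at 37 degrees C in 5% CO2, then exposed to library compounds with dopamine controls for 90 minutes at 37 degrees C before luminescent detection.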
DRD3 agonist – activates the human D3 dopamine receptor; AID 652048; max activation, %; D3R DiscoveRx beta-arrestin cells, luminescence, 90 min; 0.58% of 410,000 active; in the data active means max activation above about 30%; further: 0% is about no effect
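Cells at 1500/well, incubated overnight, then treated with pinned compounds (dopamine as control) for 90 min at 37 degrees C. DiscoveRx reagent added for 30 - 60 minutes at room temperature; luminescence read.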
GLP-1R agonist – activates the human GLP-1 receptor; Potency, µM (titrated, usually from 45.6 µM), for the others: at the highest dose activation, hits mostly activators; HEK293 GLP-1R CRE-luciferase, luminescence, 4-6 h; cells express a hypersensitive GLP-1R form; P43220; 0.007% of 380,000 active; AID 624172; further: potency means the concentration at half of the fitted maximal effect; % of control where 0% means no effect
An asterisk follows results filed as active; ? = inconclusive; . = not tested or not shown; ! = repeats disagree; [ ] = dose if it differs, or a comment. Unless noted, the call rests on the fitted dose curve; in most records, active means well fitted curve in the direction sought with a large enough effect; inconclusive means small, poorly fitted or top-dose-only effect, or another doubt; inactive means no such curve, though single readings can be large; an effect the other way counts as inactive or inconclusive.

SMILES	ClpP mod	GLP-1R inv ag	HEK293 tox	D3 antag	DRD3 agonist	GLP-1R agonist
Cc1ccc(NC(=O)Cn2c(-c3ccc(F)cc3)cnc2SCC(=O)Nc2c(C)cccc2C)cc1	1%	-4%	16%	-71*	-10	3%
CCOC(=O)c1cccc(NC(=O)Cc2ccc(NC(=O)N3CCCCc4ccccc43)cc2)c1	-14%	?	-9%	.	-6	.
COc1ccccc1C1CC(=O)Nc2cc(C)c(C)cc21 (stereo not drawn)	-1%	?	?	3	9	5%
S=C(Nc1ccc(Cl)cc1)N1CCN(Cc2ccccc2)CC1	1%	?	-16%	-9	-9	-3%
CC(C)(C)C(=O)/C(=C/c1ccc(Cl)cc1)n1cncn1	-1%	4µM*	-8%	-3	-6	-4%
CC(C)Cc1nc2oc3c(NCC4CCCO4)ncnc3c2c2c1CCC2 (stereo not drawn)	?	5%	0%	1	58*	-1%
CCN(CC)CCCNC(=O)c1cc2c(Cl)nc3ccccc3c2s1	-1%	?	?	-54*	-28	-5%
O=C(C[n+]1ccccc1Br)c1ccc(Cl)cc1	0%	.	.	.	.	.
Cc1cc(C)cc(-n2c(C)cc(/C=C3\C(=N)N4N=C(CC(C)C)SC4=NC3=O)c2C)c1	-4%	11%	-15%	-2	4	-1%
CCc1ccc(NC(=O)CO/N=C(\C)c2cc3ccccc3o2)cc1	.	11µM*	-1%	2	1	15%
COCc1cc(C)nc(N2CCN(Cc3ccccc3)CC2)c1C#N	-20%	10%	-8%	-90*	-24	7%
O=S(=O)(c1ccc(OC(F)(F)F)cc1)N1CCN(c2nc(-c3ccccc3)nc3ccccc23)CC1	-21%	.	.	.	.	.
O=C(c1ccc(Cl)cc1)N1CCN(CCOc2ccccc2)CC1	.	11µM*	-7%	-5	84*	15%
Cc1ccc(CNC(=O)C2CCN(c3nn4cc(-c5ccc(F)cc5)nc4s3)CC2)cc1	0%	5%	0%	.	2	.
CCOC(=O)N1CCN(CC(O)COc2ccc(CC)cc2)CC1 (stereo not drawn)	0%	-26%	-2%	0	0	-3%
CCN1CCCC1CNC(=O)c1cc(S(=O)(=O)CC)ccc1OC (stereo not drawn)	.	.	.	.	-24	3%
CCc1ccc(N2C(=O)C(Cl)=C(Nc3ccc(C(=O)N4CCCC4)cc3)C2=O)cc1	2%	6%	-4%	-57*	-14	3%
CCCCNCCOCCOc1ccc(C)cc1[N+](=O)[O-]	-3%	0%	3%	-53*	-5	7%
CCCCCCCN(C(=O)CCl)c1cccc(C)c1	-4%	?	6%[1.53 µM]	-4	2	-14%
COc1ccc(-c2oc3ncnc(NCCCN4CCOCC4)c3c2-c2ccc(OC)cc2)cc1	17%	0%	-7%	-94*	-5	13%
COc1ccc(-c2oc3c(OC)c(OC)c(OC)c(O)c3c(=O)c2OC)cc1OC	-2%	2.8µM*	-15%	51	22	8%
O=C(/C=C/c1ccccc1)NC(NC(=S)Nc1ccc(Cl)cc1)C(Cl)(Cl)Cl (stereo not drawn)	0%	?	?	-19	-6	-12%
Cc1ccccc1NC(=O)CCS(=O)(=O)c1ccc(Br)s1	.	-8%	19%	-8	-5	5%
CCc1nc2c(OCC3CCCCC3)cccn2c1N(C)C(=O)c1ccc(OC)cc1	-4%	?	10%	?	-18	8%
OCCN1CCN(CC/C=C2/c3ccccc3CSc3ccccc32)CC1	-4%	8.9µM*	?	-105*	-22	4%
SMILES	ClpP mod	GLP-1R inv ag	HEK293 tox	D3 antag	DRD3 agonist	GLP-1R agonist
COc1ccc(Br)cc1CNC(=O)Cn1ncn2nc(-c3cccs3)cc2c1=O	-15%	1%	-2%	.	0	.
CC1CCN(CCCNC(=O)c2cc3c(=O)n(C)c4ccccc4c3n2C)CC1	4%	3%	-10%	-83*	-16	-4%
Cc1ccc(NS(=O)(=O)c2ccc(NC(=O)C(C)Sc3ccc(Cl)cc3)cc2)c(C)c1 (stereo not drawn)	0%	10µM*	12%	-5	-2	2%
Cc1ccc(S(=O)(=O)N(C)c2cc(S(=O)(=O)N3CCC(C)CC3)c(C)cc2C)cc1	-5%	13µM*	-1%	35	-6	-6%
Cc1cc(C)cc(NC(=O)COc2cccc3c(=O)n(C)ccc23)c1	-18%	18%	0%	.	8	.
CCCCCCCCNCCS(=O)(=O)NCCCCCCCC	-3%	3%	9%	-7	-2	2%
CCOc1ccc(NC(=O)C(=O)NCCN2CCN(S(=O)(=O)c3ccccc3)CC2)cc1	-1%	4%	-6%	-1	0	1%
O=c1[nH]ncc2c3ccccc3n(Cc3ccccc3F)c12	-5%	2%	-3%	-60*	-9	12%
Nc1[nH]c(C(=O)c2ccccc2)c(-c2ccc(Cl)cc2Cl)c1C(=O)c1ccc(Br)cc1	0%	22%	4%	-10	1	-4%
CC1(C)SC2C(NC(=O)C(c3ccccc3)S(=O)(=O)O)C(=O)N2C1C(=O)O (stereo not drawn)	.	.	.	.	.	-2%
COc1ccccc1N1CCN(C(=O)CSc2nc3ccccc3nc2Cc2ccc(F)cc2)CC1	0%	55%	28%	.	3	.
COCCCn1c(C(=O)N2CCOCC2)cc2c(=O)n3cccc(C)c3nc21	28µM*	14%	-1%	14	1	4%
CC(=O)N(C)c1ccc(OCC(O)COc2ccc(N(C)C(C)=O)cc2)cc1	0%	16%	-4%	12	1	-5%
CN1C(=O)NC(c2ccccc2)C2=C1CN(c1cccc(C(F)(F)F)c1)C2=O (stereo not drawn)	40µM*	?	-20%	13	-2	5%
Cc1cc(C)cc(NC(=O)c2cc(S(=O)(=O)N3CCC(C)CC3)cn2C)c1	?	5%	2%	.	4	-2%
CCCN(CC(=O)Nc1ccccc1C)CC(=O)Nc1ccc(Br)cc1F	0%	10µM*	-23%	-25	3	12%
CC(=NNC(=S)N1CCCCC1)c1cccc(C)n1	25µM*	?	?	-107*	2	0%
COc1ccc(-c2nc(CSCC(=O)NC3CCCc4ccccc43)c(C)o2)cc1OC (stereo not drawn)	28µM*	?	-20%	25	1	1%
CC1(C)CC(=O)C2=C(C1)c1c(ccc3ccccc13)NC2c1ccco1 (stereo not drawn)	25µM*	0%	19%	9	-17	3%
